# Inconclusive results are not listed. Calls of active or inactive are those of the source. Cut-off read from the data, not from the text of the source, unless noted: active = percent of DMSO control GFP below about 86%; inactive = the rest, inconclusive results apart.
# Legend:
# [1] = rapamycin-like changes in RPL19A-GFP expression – cell-based, S. cerevisiae, multiplex flow cytometry, primary screen (AID 1862);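 note: lower values mimic rapamycin by blocking the RPL19A rise seen in DMSO cells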; settings: S. cerevisiae RPL19A-GFP strain, flow cytometry fluorescence, 3 h; at 10 µM; stronger effect = lower value
# [2] = TOR pathway GLN3 branch reporter MEP2-GFP changes – S. cerevisiae, multiplex flow cytometry, primary screen (AID 1867;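 active = GFP response, as percent of the DMSO control, above the screen-wide mean plus 3 SD, about 139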;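 note: median GFP channel fluorescence of barcode-gated MEP2-GFP cells measured by flow cytometry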); settings: S. cerevisiae MEP2-GFP strain, 3 h, at 10 µM, stronger effect = higher value, 100% means same as DMSO wells
# [3] = TOR pathway RTG branch CIT2 reporter changes – S. cerevisiae, GFP fusion, multiplex flow cytometry, primary screen (AID 1870;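 active = percent response above a set limit, the screen-wide mean plus 3 SD, cut at about 130% in these data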;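 note: barcoded CIT2-GFP strain pooled with four other GFP strains with rapamycin as positive control; median GFP fluorescence per well over plate mean of DMSO wells so 100% = DMSO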); settings: S. cerevisiae CIT2-GFP expression, 3 h, at 10 µM, stronger effect = higher value
# [4] = TOR pathway LAP4-GFP level changes – S. cerevisiae, multiplex flow cytometry, primary screen (AID 1873;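 active = GFP signal, as percent of the solvent control, above the screen mean plus 3 SD, about 149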); settings: S. cerevisiae LAP4-GFP expression, 3 h, at 10 µM, stronger effect = higher value
# [5] = yeast AGP1-GFP level changes, GLN3 branch – cell-based, multiplex flow cytometry, S. cerevisiae, primary screen (AID 1887;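 active = GFP signal above the screen-wide mean plus 3 SD, that is over about 124.5% of the solvent control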;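 note: AGP1-GFP fusion strain of S. cerevisiae within a five-strain barcoded multiplex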); settings: 3 h, at 10 µM, stronger effect = higher value
# [6] = reduced mouse 2C T cell binding to pMHC/ICAM-1 vesicles – MLPCN validation set, flow cytometry, LFA-1/ICAM-1 modulator project, pilot screen (AID 2523;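 active = response below a set limit, under 55% cells CD8-positive and vesicle-bound, and CD8 cells' 90th-percentile brightness under 279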;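 for vesicle binding response: mean PE anti-B7-1 fluorescence of CD8+ cells relative to row control; 100% = QL9-loaded vesicles with DMSO vehicle in the same plate row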); settings: 2C mouse CD8+ T cells, at 7 µM, stronger effect = lower value; double positive events: measured here: CD8+/vesicle+ event percentage
# [7] = molecular target: Integrin beta-1 (Homo sapiens) + Integrin alpha-4 (Homo sapiens) (UniProt P13612+P05556); experiment: alpha4beta1 integrin LIBS antibody binding reduction – U937 cells, HUTS-21 mAb, flow cytometry, validation set, VLA-4 allosteric modulator project, pilot screen (AID 2674;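 active = inhibition above 50%, about 3 SD of the validation set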;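 note: antibody binding induced by the VLA-4 ligand LDV present at three times its Kd; 0% = LDV ligand with antibody and no compound and 100% = antibody without LDV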); settings: HUTS-21 LIBS mAb binding, at 6.7 µM, stronger effect = higher value, binding induced by LDV ligand
# Chain of Integrin beta-1 (Homo sapiens) + Integrin alpha-4 (Homo sapiens) (P05556 whole entry, looked up): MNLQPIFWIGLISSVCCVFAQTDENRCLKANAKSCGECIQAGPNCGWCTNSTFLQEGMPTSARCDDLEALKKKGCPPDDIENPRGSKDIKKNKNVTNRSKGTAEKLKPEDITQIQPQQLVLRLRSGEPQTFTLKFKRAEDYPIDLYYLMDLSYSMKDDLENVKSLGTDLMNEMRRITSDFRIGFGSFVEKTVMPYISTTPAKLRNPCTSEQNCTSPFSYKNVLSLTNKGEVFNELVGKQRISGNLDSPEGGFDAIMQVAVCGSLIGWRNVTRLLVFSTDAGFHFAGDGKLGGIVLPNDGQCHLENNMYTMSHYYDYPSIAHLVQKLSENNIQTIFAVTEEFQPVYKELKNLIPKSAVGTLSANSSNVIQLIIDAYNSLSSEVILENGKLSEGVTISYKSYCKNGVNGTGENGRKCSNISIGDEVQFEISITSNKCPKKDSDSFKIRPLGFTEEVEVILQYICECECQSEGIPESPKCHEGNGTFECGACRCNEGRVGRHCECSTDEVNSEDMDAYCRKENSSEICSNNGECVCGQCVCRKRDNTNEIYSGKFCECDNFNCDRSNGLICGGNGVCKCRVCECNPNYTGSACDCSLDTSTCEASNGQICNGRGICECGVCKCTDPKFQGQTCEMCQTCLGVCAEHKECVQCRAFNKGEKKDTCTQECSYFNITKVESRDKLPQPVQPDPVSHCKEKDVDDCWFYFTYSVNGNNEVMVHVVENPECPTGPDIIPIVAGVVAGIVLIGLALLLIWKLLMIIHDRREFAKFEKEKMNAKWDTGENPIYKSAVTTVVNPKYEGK
# Chain of Integrin beta-1 (Homo sapiens) + Integrin alpha-4 (Homo sapiens) (P13612 whole entry, looked up): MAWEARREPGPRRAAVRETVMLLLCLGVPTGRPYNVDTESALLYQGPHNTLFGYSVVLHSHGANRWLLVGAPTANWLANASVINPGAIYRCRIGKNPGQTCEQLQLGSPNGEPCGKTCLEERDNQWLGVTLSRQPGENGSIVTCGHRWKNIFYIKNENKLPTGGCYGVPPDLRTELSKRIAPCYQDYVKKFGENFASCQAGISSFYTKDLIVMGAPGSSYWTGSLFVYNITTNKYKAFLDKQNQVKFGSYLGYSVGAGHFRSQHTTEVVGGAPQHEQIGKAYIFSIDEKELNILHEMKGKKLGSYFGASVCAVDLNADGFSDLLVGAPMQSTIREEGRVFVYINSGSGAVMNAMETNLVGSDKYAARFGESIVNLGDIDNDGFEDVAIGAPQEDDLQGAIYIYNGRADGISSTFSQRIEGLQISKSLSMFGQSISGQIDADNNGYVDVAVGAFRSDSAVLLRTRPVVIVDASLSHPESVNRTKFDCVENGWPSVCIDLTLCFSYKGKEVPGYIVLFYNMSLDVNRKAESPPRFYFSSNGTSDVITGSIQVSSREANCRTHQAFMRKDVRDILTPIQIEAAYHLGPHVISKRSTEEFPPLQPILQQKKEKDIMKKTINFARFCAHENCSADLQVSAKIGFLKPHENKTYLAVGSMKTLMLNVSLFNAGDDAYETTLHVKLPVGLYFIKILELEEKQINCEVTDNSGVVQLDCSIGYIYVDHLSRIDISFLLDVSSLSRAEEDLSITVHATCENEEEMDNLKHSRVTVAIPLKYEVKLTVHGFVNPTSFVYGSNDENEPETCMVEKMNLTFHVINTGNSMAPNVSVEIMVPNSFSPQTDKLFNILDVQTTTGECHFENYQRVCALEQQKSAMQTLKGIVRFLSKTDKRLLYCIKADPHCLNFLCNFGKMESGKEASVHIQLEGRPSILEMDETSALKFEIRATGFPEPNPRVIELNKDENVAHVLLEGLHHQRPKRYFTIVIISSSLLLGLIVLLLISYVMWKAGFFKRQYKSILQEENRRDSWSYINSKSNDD
# [8] = calorie-restriction mimetic ROS inhibitors, yeast – validation compound set, pilot screen (AID 2706;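 active = superoxide response below 65% of plate, a cut near 3 SD across the whole screen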;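 note: yeast exposed to compound for one week at 30 degrees C before staining; 100% = mean of all compound wells on the same plate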); settings: S. cerevisiae aging, superoxide DHE fluorescence; at 10 µM, stronger effect = lower value
# [9] = molecular target: Beta-adrenergic receptor kinase 1 (Homo sapiens) (UniProt P25098); experiment: GRK2 binders displacing RNA aptamer, biochemical, validation, human GRK2, bead flow cytometry (AID 488806;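 active = aptamer binding inhibition above 30%, about 3 SD of noise from non-fluorescent compounds; inactive = inhibition at or below 30%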); settings: bead-bound GRK2, FAM-aptamer displacement, at 10 µM, stronger effect = higher value
# Chain of Beta-adrenergic receptor kinase 1 (Homo sapiens) (P25098 whole entry, looked up): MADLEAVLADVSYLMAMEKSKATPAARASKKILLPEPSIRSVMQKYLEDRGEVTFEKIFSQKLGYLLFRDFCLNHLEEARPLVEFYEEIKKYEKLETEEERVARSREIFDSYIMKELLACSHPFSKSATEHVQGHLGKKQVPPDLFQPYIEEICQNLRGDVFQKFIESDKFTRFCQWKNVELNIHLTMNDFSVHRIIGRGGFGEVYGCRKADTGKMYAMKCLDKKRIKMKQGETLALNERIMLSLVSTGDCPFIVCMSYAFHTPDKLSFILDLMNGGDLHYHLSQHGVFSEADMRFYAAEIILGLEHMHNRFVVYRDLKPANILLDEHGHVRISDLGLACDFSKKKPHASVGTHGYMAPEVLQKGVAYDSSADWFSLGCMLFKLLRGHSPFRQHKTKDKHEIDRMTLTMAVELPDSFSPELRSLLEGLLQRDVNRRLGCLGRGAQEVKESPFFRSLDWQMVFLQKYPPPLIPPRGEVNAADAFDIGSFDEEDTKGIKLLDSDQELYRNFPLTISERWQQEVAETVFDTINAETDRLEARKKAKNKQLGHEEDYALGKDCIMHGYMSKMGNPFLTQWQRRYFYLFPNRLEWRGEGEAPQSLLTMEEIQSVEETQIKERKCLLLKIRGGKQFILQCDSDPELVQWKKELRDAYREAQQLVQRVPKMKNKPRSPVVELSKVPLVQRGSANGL
# [10] = molecular target: AP-2 complex subunit beta (Homo sapiens) (UniProt P63010); experiment: beta-arrestin/AP2 interaction blockers – biochemical, validation set, GST-AP2 beads, flow cytometry, pilot screen (AID 504541;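 active = inhibition above 54%, about 3 SD of non-fluorescent compounds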;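 note: AP2 carries R879A mutation and is captured from E. coli lysate; bead-bound FITC arrestin peptide fluorescence measuring arrestin peptide binding to AP2; 0% = DMSO wells and 100% = excess unlabeled arrestin peptide control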); settings: FITC arrestin peptide, at 10 µM, stronger effect = higher value, AP2 beta2 appendage fragment, R879A mutant
# Chain of AP-2 complex subunit beta (Homo sapiens) (P63010 whole entry, looked up, the tested form may be a part, one chain of several): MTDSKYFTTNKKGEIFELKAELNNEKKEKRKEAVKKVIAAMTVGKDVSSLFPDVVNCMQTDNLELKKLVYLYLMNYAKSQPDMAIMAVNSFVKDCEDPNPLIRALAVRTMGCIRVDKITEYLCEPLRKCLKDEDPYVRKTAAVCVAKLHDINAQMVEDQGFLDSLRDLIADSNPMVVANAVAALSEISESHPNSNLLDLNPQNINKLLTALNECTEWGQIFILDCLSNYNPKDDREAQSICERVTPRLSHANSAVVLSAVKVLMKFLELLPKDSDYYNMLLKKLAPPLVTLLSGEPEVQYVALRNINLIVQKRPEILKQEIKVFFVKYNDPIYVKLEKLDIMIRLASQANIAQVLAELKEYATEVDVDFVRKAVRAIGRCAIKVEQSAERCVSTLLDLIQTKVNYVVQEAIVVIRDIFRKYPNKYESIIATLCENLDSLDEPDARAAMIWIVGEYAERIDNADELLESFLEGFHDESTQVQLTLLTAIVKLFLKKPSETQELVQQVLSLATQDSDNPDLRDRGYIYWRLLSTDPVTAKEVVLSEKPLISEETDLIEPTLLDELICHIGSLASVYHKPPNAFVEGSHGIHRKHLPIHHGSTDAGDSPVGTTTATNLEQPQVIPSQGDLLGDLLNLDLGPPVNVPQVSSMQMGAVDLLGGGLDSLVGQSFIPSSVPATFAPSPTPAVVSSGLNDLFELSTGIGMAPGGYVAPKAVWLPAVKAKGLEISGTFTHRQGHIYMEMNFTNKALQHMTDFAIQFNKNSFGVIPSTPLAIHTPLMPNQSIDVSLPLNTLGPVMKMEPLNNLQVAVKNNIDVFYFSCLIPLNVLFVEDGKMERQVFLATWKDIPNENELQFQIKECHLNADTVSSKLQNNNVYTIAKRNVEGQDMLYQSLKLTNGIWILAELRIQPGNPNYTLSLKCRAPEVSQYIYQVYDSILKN
# [11] = cytosolic pH regulators acting via V-ATPase – S. cerevisiae, pHLuorin, HTS validation (AID 504600; in the data active = response above about 15%;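 note: plate controls were DMSO for no effect and reference compound for full effect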); settings: V-ATPase proton transport, at 10 µM, stronger effect = higher value
# [12] = system: anti-desmoglein-3 scFv antibody binding to human DSG3; experiment: blockers of pathogenic pemphigus antibody–desmoglein-3 binding – biochemical, validation compound set, bead-based, flow cytometry, pilot screen (AID 588368;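 active = binding below the plate cutoff, the plate median minus 3 SD, with a reading above zero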;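 note: signal is the median channel fluorescence of bead-bound GFP antibody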); settings: Protein G beads, DSG3-Fc, scFv-GFP binding, at 10 µM, stronger effect = lower value
# [13] = Nile Red efflux blockade in pump-expressing yeast – validation compound set, multiplex, phenotypic, pilot screen (AID 588506;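 active = efflux inhibition above 0.42, the validation set average plus 4 SD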;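 note: Nile Red retained in cells so higher fluorescence means more efflux inhibition; 0 = negative control wells and 1 = enniatin B 25 µM full block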); settings: S. cerevisiae pump-expressing triplex, Nile Red efflux flow cytometry; at 10 µM; stronger effect = higher value; the pumps come from Candida albicans
# [14] = molecular target: ATP-binding cassette sub-family B member 6 (Homo sapiens) (UniProt Q9NP58); experiment: blockers of ABCB6-driven porphyrin uptake – K562-ABCB6 cells, flow cytometry, validation set, pilot screen (AID 588550;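 active = inhibition above the screen-wide mean plus 3 SD, about 51%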;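 note: 0% = DMSO wells and 100% = benzethonium chloride 70 µM positive control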); settings: K562-ABCB6 porphyrin accumulation, 1 h, at 10 µM, stronger effect = higher value
# Chain of ATP-binding cassette sub-family B member 6 (Homo sapiens) (Q9NP58 whole entry, looked up): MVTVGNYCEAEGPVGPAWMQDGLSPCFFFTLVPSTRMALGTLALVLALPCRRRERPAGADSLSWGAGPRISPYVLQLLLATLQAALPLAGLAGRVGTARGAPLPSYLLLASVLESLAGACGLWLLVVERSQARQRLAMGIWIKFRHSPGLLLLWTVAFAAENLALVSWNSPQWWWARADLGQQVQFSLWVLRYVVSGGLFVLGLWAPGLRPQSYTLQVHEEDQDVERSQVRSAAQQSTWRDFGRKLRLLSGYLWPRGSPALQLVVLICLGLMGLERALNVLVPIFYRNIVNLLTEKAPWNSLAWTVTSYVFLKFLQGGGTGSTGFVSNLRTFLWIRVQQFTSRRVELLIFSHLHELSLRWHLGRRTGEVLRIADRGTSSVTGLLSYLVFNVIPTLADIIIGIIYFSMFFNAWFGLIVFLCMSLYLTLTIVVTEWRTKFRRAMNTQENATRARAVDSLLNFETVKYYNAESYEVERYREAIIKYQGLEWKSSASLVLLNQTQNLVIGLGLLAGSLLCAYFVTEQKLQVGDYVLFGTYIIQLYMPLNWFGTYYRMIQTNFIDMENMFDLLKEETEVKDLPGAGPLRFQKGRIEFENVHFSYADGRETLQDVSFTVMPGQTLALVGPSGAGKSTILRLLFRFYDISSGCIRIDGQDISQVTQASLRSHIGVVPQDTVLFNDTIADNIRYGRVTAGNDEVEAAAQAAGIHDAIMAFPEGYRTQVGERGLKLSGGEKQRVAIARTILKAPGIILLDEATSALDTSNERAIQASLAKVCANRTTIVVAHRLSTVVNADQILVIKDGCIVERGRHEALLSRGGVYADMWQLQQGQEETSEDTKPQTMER
# [15] = AML differentiation inducers, ER-HoxA9 marrow cells – cell-based, GFP/MAC1 double positive, flow cytometry, validation set, primary screen (AID 588685;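 active = differentiation response of at least 50%, scaled between solvent and reference control, from cells with both markers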;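 note: compound exposure lasts four days before antibody staining and flow analysis; 0% = DMSO wells and 100% = 5 µM fulvestrant positive control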); settings: stronger effect = higher value, normalized: vehicle 0, fulvestrant 100
Structure (SMILES),percent of DMSO control GFP [1],GFP response vs DMSO [2],percent response of DMSO control [3],GFP response vs DMSO [4],"GFP response, % of DMSO [5]",double positive events [6],vesicle binding response [6],inhibition [7],superoxide response (% of plate) [8],aptamer binding inhibition [9],inhibition [10],response [11],binding (% of control) [12],efflux inhibition (fraction of control) [13],inhibition [14],differentiation response [15]
CCN(CC)C1=C(Cl)C(=O)C(Cl)C12OCCO2 (stereo not given),100% (inactive),104% (inactive),88.1% (inactive),100% (inactive),89.2% (inactive),61.5%,160% (inactive),6.29% (inactive),94.6% (inactive),-5% (inactive),49.7% (inactive),1.58% (inactive),95.6% (inactive),0.9 (active),10% (inactive),6.26% (inactive)
Cc1ncc([N+](=O)[O-])n1CC(C)O (stereo not given),101% (inactive),103% (inactive),103% (inactive),99.4% (inactive),97.3% (inactive),52.2%,149% (inactive),8.15% (inactive),100% (inactive),9% (inactive),-6.78% (inactive),-2.48% (inactive),100% (inactive),0.14 (inactive),8% (inactive),-9.89% (inactive)
CC(C)(C)NC[C@H](O)COc1nsnc1N1CCOCC1,94.4% (inactive),136% (inactive),108% (inactive),78.7% (inactive),93.1% (inactive),70.5%,173% (inactive),17.1% (inactive),91.1% (inactive),3% (inactive),-3.6% (inactive),4.73% (inactive),96.3% (inactive),0.05 (inactive),9% (inactive),-0.82% (inactive)
C[C@H](CS)C(=O)N1CCC[C@H]1C(=O)O,106% (inactive),98.9% (inactive),109% (inactive),96.4% (inactive),102% (inactive),58.6%,186% (inactive),-2.11% (inactive),97.4% (inactive),0% (inactive),-2.44% (inactive),-1.86% (inactive),96.7% (inactive),-0.16 (inactive),8% (inactive),-29.3% (inactive)
Cc1cnc(C(=O)NCCc2ccc(S(=O)(=O)NC(=O)NC3CCCCC3)cc2)cn1,93.9% (inactive),93.8% (inactive),110% (inactive),92.3% (inactive),92.2% (inactive),65%,230% (inactive),-9.57% (inactive),95.2% (inactive),2% (inactive),-11.4% (inactive),-3.18% (inactive),104% (inactive),-0.12 (inactive),4% (inactive),-3.43% (inactive)
COc1cc(=O)n(C)c2ccccc12,93.5% (inactive),99.9% (inactive),97.9% (inactive),90.3% (inactive),93.7% (inactive),54.6%,136% (inactive),7.22% (inactive),103% (inactive),3% (inactive),28% (inactive),3.71% (inactive),96.9% (inactive),0.33 (inactive),3% (inactive),-1.82% (inactive)
COCCOC(=O)c1c(C)oc2ccc(OCc3cc(C(=O)OC)oc3C)cc12,97.6% (inactive),102% (inactive),93.9% (inactive),101% (inactive),98.1% (inactive),52.6%,202% (inactive),10.9% (inactive),93.4% (inactive),0% (inactive),-4.42% (inactive),26.8% (active),98.7% (inactive),0.06 (inactive),4% (inactive),-11.5% (inactive)
O=C(/C=C/c1ccc(Cl)cc1)NCCc1ccccc1,102% (inactive),92.8% (inactive),97.9% (inactive),97.4% (inactive),97.5% (inactive),54.1%,270% (inactive),2.56% (inactive),106% (inactive),-1% (inactive),-7.53% (inactive),2.01% (inactive),98.2% (inactive),-0.09 (inactive),7% (inactive),-5.05% (inactive)
O=C(c1ccc(F)cc1)[C@@H]1[C@@H](C(=O)c2ccccc2)[C@@]2(C(=O)Nc3ccccc32)[C@H]2c3ccccc3C=CN12,102% (inactive),93.8% (inactive),106% (inactive),102% (inactive),102% (inactive),43.2%,172% (inactive),-183% (inactive),121% (inactive),-3% (inactive),-24.7% (inactive),2.83% (inactive),100% (inactive),0.03 (inactive),3% (inactive),-19.6% (inactive)
Cc1nc(C(=O)Nc2ccccc2Cl)cc2c1[nH]c1ccccc12,99.6% (inactive),108% (inactive),106% (inactive),100% (inactive),98.2% (inactive),53.9%,172% (inactive),-1.17% (inactive),111% (inactive),1% (inactive),-0.33% (inactive),2.14% (inactive),95.4% (inactive),0.14 (inactive),11% (inactive),-9.89% (inactive)

# — PubChem BioAssay
